About 79,000 compounds went through this panel and 15% of them were active in at least one assay; those are over-represented in the sample as a whole. Unmarked numbers belong to inactive results. Rule as the data show it: active = growth inhibition above about 70%; inactive = the rest.
Assay: NCI Yeast Anticancer Drug Screen. Data for the sgs1 mgt1 strain (AID 161);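 also: 0% = growth of cultures given vehicle only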
Conditions: S. cerevisiae sgs1 mgt1 strain, at 50.0 µM, stronger effect = higher value
Outline: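 Percent growth inhibition was derived by comparing compound-exposed mutant yeast with vehicle-exposed cultures. The strain carries alterations in DNA damage repair.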

| SMILES | growth inhibition [%] |
| --- | --- |
| COC(=O)C(CSSCC(C(=O)NC(Cc1ccccc1)C(=O)NCC(=O)OC(C)(C)C)N1C(=O)CCC1=O)NC(=O)OCc1ccccc1 (stereo not drawn) | -5.45 |
| COc1cc2ccc3c[n+](C)ccc3c2cc1OC | -13.4 |
| CCCCNc1nc(SC)nc2nc[nH]c12 | -41.1 |
| O=C1c2ccccc2-c2ccc(-n3c(=O)c4ccccc4c4ccccc4c3=O)cc21 | 29.8 |
| O=C1NC(=O)C2CCC12 (stereo not drawn) | 1.45 |
| CC/C(=C/c1cccc([N+](=O)[O-])c1)C(=O)O | 0 |
| Cc1c(C(=O)O)c2cc3ccccc3cc2c(=O)n1C | -10.1 |
| N=c1oc2ccc([N+](=O)[O-])cc2cc1C(=O)NCc1ccccc1 | -13.9 |
| CNC(C#N)c1ccco1 (stereo not drawn) | 16 |
| CCCCCCC(O)C/C=C/CCCCCC/C(C(=O)OC)=C(/O)C(=O)OCC (stereo not drawn) | 11.5 |
| Cc1noc2c1NC(=O)OCC2 | -3.85 |
| O=C(O)c1ccccc1C(=O)NCc1ccc(Cl)cc1Cl | 21.4 |
| Nc1nc(Cl)cc(Nc2ccc3c(c2)CCC3)n1 | 26.5 |
| Cc1c2cnccc2c(C)c2c1c1ccccc1n2CCCCCCCl | 49.8 |
| CCCCC(O)(CCCC)CC(C)C | -2.4 |
| Cc1ccccc1NCS(=O)(=O)O | 13.2 |
| C/C(=N\NS(=O)(=O)c1ccc(C)cc1)c1c(C)noc1C | 13.3 |
| CN1NC2=NCCN=C3NN(C)C(=NCCN=C1S2)S3 | -43.3 |

Reference: PubChem BioAssay (NCI)
